Data published in PubChem BioAssay AID623870 (Broad Institute, 2012).
Screen size: about 390,000 compounds; about 2,600 (0.67%) were called active. This is one part of a sample in which actives are shown more often than they occur. Values without a mark were called inactive.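 How the source made its calls: active means mean inhibition of replicates at least 50% and at least half of replicates each reaching 50%; inconclusive means half or more replicates reach 50% but mean below 50%; inactive means the rest.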

Target: Transforming acidic coiled-coil-containing protein 3 (Homo sapiens) (UniProt Q9Y6A5)
Assay: inhibitors of ARNT PAS-B binding to TACC3 – biochemical, AlphaScreen, single concentration, primary screen (AID 623870);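 further: 0% = complete ARNT plus TACC3 wells and 100% = ARNT alone without TACC3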
Details: AlphaScreen His-ARNT PAS-B/GST-TACC3 binding, luminescence; at 9.99 µM; active compounds read high

Structure (SMILES) | inhibition
COc1ccc(C#Cc2ccc([C@H]3[C@H](CO)N4CCCCN(C(=O)Cc5ccccc5)C[C@@H]34)cc2)cc1 | -4.42%
O=c1[nH]c(=S)n(C2CC2)c(O)c1/C=N/N1CCOCC1 | -0.873%
O=C(N/N=C/c1c(O)n(Cc2ccccc2)c(=O)[nH]c1=O)c1ccccc1 | 70.1% (active)
COc1ccc(-c2ccc([C@H]3[C@H](CO)N4CCCCN(C(=O)Cc5ccncc5)C[C@@H]34)cc2)cc1 | -8.67%
CCc1nnc(NS(=O)(=O)c2ccc(N=Cc3c(O)n(-c4ccccc4)c(=O)[nH]c3=O)cc2)s1 | -4.6%
C[C@@H]1CN([C@H](C)CO)C(=O)CCCn2cc(nn2)CO[C@@H]1CN(C)C(=O)Oc1cccc2ccccc12 | -8.62%
Cc1cccc(-n2c(O)c(/C=N/N3CCOCC3)c(=O)[nH]c2=S)c1 | -0.608%
CC/C(=N\NC(=O)c1ccccc1O)c1c(O)n(Cc2ccccc2)c(=O)[nH]c1=O | 6.78%
COc1cccc(-c2ccc3n(c2=O)C[C@@H]2[C@@H](CO)[C@H](C(=O)O)[C@H]3N2C(=O)c2cnccn2)c1 | -0.13%
O=C(Cc1ccccn1)N1CCCCN2[C@H](C1)[C@H](c1ccc(-c3ccccc3F)cc1)[C@@H]2CO | 10.9%
O=C(N/N=C/c1c(O)n(C2CC2)c(=S)[nH]c1=O)c1ccccc1Cl | 68.5% (active)
O=C(N/N=C/c1c(O)n(C2CC2)c(=S)[nH]c1=O)c1ccccc1 | 62.7% (active)
CCC(C)n1c(O)c(/C=N/Nc2nc3c(c(=O)n(C)c(=O)n3C)n2C)c(=O)[nH]c1=S (stereo not given) | 65.4% (active)
O=C(Cc1ccncc1)N1CCCCN2[C@@H](CO)[C@H](c3ccc(C#CC4(O)CCCC4)cc3)[C@@H]2C1 | -1.41%
O=C1N=c2ccccc2=C/C1=C\c1c(O)[nH]c(=S)[nH]c1=O | 37% (active)
CC(C)c1ccc(-n2c(O)c(/C=N/N3CCOCC3)c(=O)[nH]c2=S)cc1 | 6.63%
O=C(Cc1ccccc1)N1CCCCN2[C@H](C1)[C@H](c1ccc(C#CC3(O)CCCC3)cc1)[C@@H]2CO | -2.57%
C/C=C/c1ccc([C@H]2[C@H](CO)N3CCCCN(C(=O)Cc4ccncc4)C[C@@H]23)cc1 | 1.93%
COc1ccccc1-n1c(O)c(C=NC2CC2)c(=O)[nH]c1=O | 4.19%
COc1ccccc1N=Nc1c(O)[nH]c(=S)[nH]c1=O | -1.81%
O=c1[nH]c(=O)n(CCc2ccccc2)c(O)c1/C=N/N1CCOCC1 | 0.078%
COC(=O)[C@H]1[C@H](CO)[C@H]2Cn3c(ccc(-c4cccc(F)c4)c3=O)[C@@H]1N2Cc1ccccc1 | -0.694%
CCCCC(=O)N/N=C/c1c(O)n(-c2ccccc2)c(=O)[nH]c1=O | 65.6% (active)
COC(=O)[C@@H]1[C@@H](CO)[C@@H]2Cn3c(ccc(C4=CCCCC4)c3=O)[C@H]1N2CC1CC1 | -4.97%
O=C(O)[C@@H]1[C@@H](CO)[C@@H]2Cn3c(ccc(-c4ccccc4F)c3=O)[C@H]1N2C(=O)c1cccnc1 | 8.55%
OC[C@@H]1[C@H]2c3ccccc3NC[C@H]2N1Cc1cccnc1 | 5.28%
Cc1ccc2c(c1)=C/C(=C\c1c(O)[nH]c(=O)[nH]c1=O)C(=O)N=2 | 13.7%
O=C(Cc1ccccc1)N1CCCCN2[C@H](CO)[C@H](c3ccc(C#Cc4ccccc4)cc3)[C@H]2C1 | 3.71%
CCOC(=O)[C@@H]1[C@@H]2NC(=O)N[C@@]1(C)Oc1ccccc12 | 1.64%
O=c1[nH]c(=O)n(-c2ccc(F)cc2)c(O)c1C=NCCN1CCCCC1 | -1.3%
